# Screening results as filed in PubChem.
# The list is not random: actives were taken first. Their share in the collection is about 2.6%.
# TWEAK Fn14 block: blocks TWEAK-Fn14 interaction in a reporter cell assay; TWEAK-stimulated Fn14 reporter cells, luciferase luminescence, 8 h; inhibition, % at 10 µM; hit rate 2% among 360,000; AID 1159606; in the data active = inhibition above about 50%
# TROY NFkB inh: TROY signaling inhibition | hit rate 0.98% among 360,000 | Q293 LMP1-TROYcd NF-kB luciferase reporter, 4 h | inhibition, % at 10 µM | AID 1347056;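 active = compounds whose plate-normalised and pattern-corrected inhibition of the luciferase reporter signal at the single screening dose is 50% or more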
# EWS-Fli block: inhibitors of EWS/Fli oncoprotein transcriptional activity. A673 NR0B1-luciferase reporter, viability-normalised. hit rate 0.67% among 350,000. inhibition, % at 12.6 µM;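 active = mean inhibition of at least 50% after viability correction, with every replicate also passing that limit; inconclusive = mean reaches 50% but only one of two replicates passes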;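 note: firefly luciferase signal divided by Alamar Blue viability fluorescence both relative to DMSO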
# LMP1 NFkB inh: Epstein-Barr LMP1 NF-kappaB reporter inhibition | LMP1-induced NF-kappaB luciferase reporter cells, luminescence | inhibition, % at 12.5 µM | hit rate 0.69% among 350,000 | AID 504558; in the data active = inhibition above about 41%; inconclusive = no clear call, values can overlap the other calls;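 note: 0% = neutral control wells and 100% = reference inhibitor control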
# LGR2 inh: Drosophila LGR2 receptor signaling inhibition; HEK293 LGR2, CRE-luciferase, bursicon-stimulated, 4 h; inhibition, % at 9.99 µM; hit rate 0.35% among 380,000;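 active = drop in luminescence signal, shown as inhibition above about 50% in the replicate tests, limit read from the data, passing the limit was not always enough; inconclusive = probably only some replicates passing the limit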;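 note: agonist challenge used bursicon conditioned medium at about half maximal strength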
# * marks the source's active call; other numbers are inactive results; ? = inconclusive; · = no result shown.
SMILES,TWEAK Fn14 block,TROY NFkB inh,EWS-Fli block,LMP1 NFkB inh,LGR2 inh
COc1ccc(N=C(C)C2=C(O)c3ccccc3C2=O)cc1,63*,-12,·,-14,26
O=C(Nc1ccncc1)Nc1cccc(C(F)(F)F)c1,20,10,18,10,5
COc1ccc(S(=O)(=O)Nc2ccc3c(c2)C(=O)N([C@@H](C)CO)C[C@H](C)[C@H](CN(C)S(=O)(=O)c2ccc(C)cc2)O3)cc1,·,·,-1,·,-13
Cc1ccc(NN2C(=O)C=CC2=O)cc1,53*,36,·,5,7
C=COC(=O)NC1CCc2cc(OC)c(OC)c(OC)c2-c2ccc(SC)c(=O)cc21 (configuration not stated),-25,14,29,-4,-4
O=C(Nc1ccccc1C(=O)Nc1nnc(C(F)(F)F)s1)c1ccccc1Cl,62*,66*,17,37,25
CC(C)n1c(-c2ccc(N(C)C)cc2)nc2ccccc21,27,29,·,-9,·
CC(C)(C)c1ccc(-c2nnc3sc(-c4ccccn4)nn23)cc1,74*,72*,19,5,14
Cc1ccc(C(=O)/C=C/Nc2ccccc2C(N)=O)cc1,58*,-49,·,16,·
O=C(N/N=C/c1cccs1)c1cncc(Br)c1,0,-2,-5,6,-7
CC(C)(C)c1ccc(-c2cnco2)cc1,7,17,-8,-3,-5
COc1ccc(S(=O)(=O)N(C)C[C@@H]2Oc3ccc(NC(=O)C4CC4)cc3C(=O)N([C@H](C)CO)C[C@@H]2C)cc1,·,·,0,·,6
CN(Cc1cccs1)c1ncnc2sccc12,13,25,·,20,·
Cc1ccc(C(C)C)cc1NC(=O)Nc1ccc([N+](=O)[O-])cc1,69*,59*,36,10,19
COc1ccc(OC)c(-c2nnc3n2N=C(c2ccc(OC)c(OC)c2)CS3)c1,-19,34,56*,14,-23
C[C@H]1CN([C@@H](C)CO)C(=O)Cc2cc(NC(=O)Nc3ccc4c(c3)OCO4)ccc2O[C@H]1CN(C)S(=O)(=O)c1ccc(Cl)cc1,·,·,58*,·,8
CNc1nc(C(=O)O)nc(N2CCOCC2)n1,9,11,-4,-12,4
C[C@H]1CN([C@@H](C)CO)C(=O)Cc2cc(NS(=O)(=O)c3ccccc3)ccc2O[C@@H]1CN(C)Cc1ccc(-c2ccccc2)cc1,·,·,-5,·,6
CCC(C)n1c(-c2cccc(S(=O)(=O)N3CCOCC3)c2)n[nH]c1=S (configuration not stated),4,-9,3,-6,0
Cc1cc(C(C)(C)C)oc1C(=O)OCC(=O)NC1CCCCC1,-7,-7,-6,3,-15
COc1cc(-c2noc(C)c2/C=C/c2ccc(N)cc2)cc(OC)c1OC,9,-2,57*,1,-8
Cc1sc2nc(SCC(=O)Nc3c(C)n(C)n(-c4ccccc4)c3=O)n(C)c(=O)c2c1C,58*,7,·,0,·
O=C(CC1CC1)N[C@@H]1CC[C@@H](CCNS(=O)(=O)c2ccc(F)cc2)O[C@H]1CO,·,·,-8,·,3
Cc1sc2ncnc(N3CCC(C(=O)NNC(=O)COc4ccccc4Cl)CC3)c2c1C,41,48,13,-5,-11
COC(=O)C[C@@H]1CC[C@@H]2[C@H](COc3ccc(NS(=O)(=O)c4ccc(C)cc4)cc3C(=O)N2C)O1,·,·,-2,·,-14
SMILES,TWEAK Fn14 block,TROY NFkB inh,EWS-Fli block,LMP1 NFkB inh,LGR2 inh
CCc1ccc(-c2cc(C)no2)cc1S(=O)(=O)N1CC(=O)Nc2ccccc21,-12,-21,0,4,1
CC(=O)Nc1cccc(-c2csc(Nc3ccccn3)n2)c1,58*,2,·,-34,·
O=C(C1CCOCC1)N1CC(=O)N2[C@H](C1)[C@H](c1ccc(C#CC3CCCC3)cc1)[C@@H]2CO,·,·,-5,·,-8
O=[N+]([O-])c1ccc(N=Cc2ccc(Br)c([N+](=O)[O-])c2)cc1,5,-13,19,-14,-9
CCC(=O)Nc1ccc2c(c1)C(=O)N(C)C[C@@H](OC)[C@H](C)CN(Cc1ccccc1F)[C@H](C)CO2,·,·,-7,·,0
C#CCOC(=O)c1ccccc1C(=O)n1nnc2ccccc21,55*,36,·,-7,4
N#C/C(=C\c1ccc(C#N)cc1)C(=O)c1ccccc1,6,-10,-2,3,-5
Cc1cc(Br)ccc1NC(=O)CN(C)C(=O)C1CCN(c2ncnc3sc(C)c(C)c23)CC1,59*,45,12,16,14
O=C(CSc1ncccc1-c1nc2ccccc2[nH]1)N1CCc2ccccc21,67*,62*,-48,-19,-21
CC(C)c1ccc(/C=C/C(=O)Nc2nncs2)cc1,50,37,18,-23,64*
COc1cccc(C2=NO[C@@H]3C(=O)N(c4ccc5c(c4)OCCO5)C(=O)[C@H]23)c1OC,77*,69*,·,24,·
O=c1cc(-c2ccccc2Cl)oc2c(NS(=O)(=O)c3cc(Cl)cc(Cl)c3O)ccc(O)c12,65*,68*,·,12,·
CC1(C)CC(=O)C2=C(C1)NC1=C(C(=O)c3ccccc31)C2c1ccc(Cl)cc1 (configuration not stated),109*,93*,·,14,17
COc1ccc(C(=O)Nc2nnc(SCC(=O)NC3CC3)s2)cc1,54*,7,20,45*,?
O=C(NCCn1cc(SCc2ccc(F)cc2)c2ccccc21)c1ccccc1F,51*,28,·,-7,·
Cc1cccnc1CCNC(=O)c1ccc(OC2CCN(Cc3ccccn3)CC2)cc1,55*,50,0,17,-20
COc1ccc(-c2nc(CN3CCN(c4cc(C)nc(C)c4)CC3)c(C)o2)c2ccccc12,-19,-24,22,2,13
COc1ccc(COc2cc(-c3cccc(OC)c3)nc3ccc(NC(=O)c4ccccc4)cc23)cc1,-32,11,58*,3,14
COC(=O)C(CC#Cc1ccc2c(c1)[C@]1(C(=O)N2)[C@H](C(=O)NC[C@H](O)c2ccccc2)[C@H]2C(=O)O[C@H](c3ccccc3)[C@H](c3ccccc3)N2[C@@H]1c1ccccc1OCCO)C(=O)OC,·,·,71*,·,·
O=C(NOCc1ccccc1)c1ccccc1,40,-9,-8,6,25
CCS(=O)(=O)Nc1ccc2c(c1)C(=O)N(C)[C@H]1CC[C@H](CC(=O)N3CCN(C)CC3)O[C@@H]1CO2,·,·,-8,·,14
COc1ccc(-n2c(C)cc(C(=O)CN3C(=O)c4ccccc4C3=O)c2C)cc1,-7,-77,·,-5,-21
COc1cccc(C(=O)OCC(=O)NC23CC4CC(CC(C4)C2)C3)c1,-2,-13,5,2,-23
COc1ccc(OC)c2sc(N(CCCN(C)C)C(=O)CCS(=O)(=O)c3ccccc3)nc12,53*,24,43,19,25
C/C=C/c1cccc(-c2nc(C(=O)NCCC)cc3c2[C@@H](CCO)N([S@](=O)C(C)(C)C)C3)c1,·,·,·,·,-11
Cc1ccc(N(Cc2cc(=O)[nH]c3ccccc23)C(=O)CCl)c(C)c1,63*,-4,67*,47*,30
O=C1C2CC=CCC2C(=O)N1c1ccc(NCCc2ccc(O)cc2)c([N+](=O)[O-])c1 (configuration not stated),57*,1,-30,0,2
Cc1n[nH]c(C)c1CCc1nc2c3ccccc3nc(SCC(=O)Nc3ccccc3F)n2n1,28,-10,·,1,·
